# Pf Dd2 inh = Plasmodium falciparum Dd2 growth inhibition | P. falciparum Dd2 growth, SYBR Green, 72 h | hit rate 4.3% among 120,000 | Potency, µM (doses to about 28.9 µM), actives largely listed as inhibitors | AID 1347417; active means well fitted inhibition curve with a large enough effect; further: nearly all actives have a fitted effect of over 65% in size
#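 Readout: SYBR Green fluorescence, 485 nm excitation, 535 nm emission, after ~16 h lysis at 37C. Before that, Dd2-infected red cells (2.5% hematocrit) grew 72 h with compound, 29 uM top final concentration.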
# A number is an active result; i = inactive; [ ] = remark or other dose. The sample as a whole holds a higher share of hits than the screen did.
SMILES,Pf Dd2 inh
COc1cccc(-c2cc3c(=O)n(CCNC(=O)COc4cccc(C)c4)ccn3n2)c1,i
Cc1cc(C)cc(NC(=O)C2CCCN2S(=O)(=O)c2cccc3nsnc23)c1 (stereo not given),3.2µM
CN1CCC2(CC1)Cc1ccccc1CN([S+](C)(=O)[O-])C2,i
CC(C)(C)c1ccc(C(=O)N[C@H]2CC(C)(C)[C@@H]3C[C@@](C)(O)CC[C@]23CCC(=O)N2CCCC2)cc1,i
CC(=O)N1CC2(CCN(CC3CC3)CC2)Cc2ccccc21,i
Fc1ccc(OCc2nc(-c3nnn4c3COC(c3ccccc3Cl)C4)no2)cc1 (stereo not given),i
Cc1ccccc1Nc1c(-c2c(F)cccc2Cl)nc2ccc(Br)cn12,10µM
CCCN(CC1CCOC1)C(=O)Nc1cccc(Br)c1 (stereo not given),i[5.79 µM]
Cc1ccc(NC(=O)C2CCCN2S(=O)(=O)c2cccc3nsnc23)c(Br)c1 (stereo not given),7.1µM
CC(C)c1ccc(C2NC(=O)c3n[nH]c(-c4cccs4)c32)cc1 (stereo not given),i
COC1CCOC2(CCN(C(=O)c3ccc4ccccc4n3)CC2)C1 (stereo not given),i
Cc1cccc(NC(=O)CN2C(=O)NC3(CCS(=O)(=O)CC3)C2=O)c1,i
CCN1CCC2(Cc3ccccc3CN(C(=O)Cc3ccc(O)cc3)C2)C1 (stereo not given),i
O=C1NC(=O)[C@@H]2CN(C(=O)c3coc(COc4ccc5c(c4)OCO5)n3)C[C@H]12,i
Cc1nccn1CC(=O)N1CCCC(c2ccc(C(=O)O)cc2)C1 (stereo not given),i
C=CCNC(=O)CN1CC2CC(C1)[C@H]1CCCC(=O)N1C2 (stereo not given in full),i
N#Cc1cccc(CN2CC[C@H]3C(=O)NCCCCCCN(Cc4ccncc4)[C@@H]3C2)c1,12.6µM
COC1CN(c2cccc(F)c2)C12CCN(C(=O)NC(C)(C)C)CC2 (stereo not given),i
COc1ccccc1NC(=O)C1=C(C)Nc2c(C(=O)Nc3ccc(C)cc3)cnn2C1c1cccc(OC)c1OC (stereo not given),i
COc1cc2c(cc1OC)C(CNC(=O)c1ccccc1Cl)N(C(=O)Nc1ccccc1F)CC2 (stereo not given),i
COc1ccc(OCC(=O)NCC(c2ccc(OC)cc2)N2CCOCC2)cc1 (stereo not given),i
Cc1ccc(N2CC(NC(=O)c3ccc(S(=O)(=O)N4CCOCC4)cc3)CC2=O)cc1 (stereo not given),i
CCCCN(CCCC)S(=O)(=O)c1ccc2oc(C(=O)NCc3ccc(C)cc3)c(C)c2c1,8.91µM
O=C(Cc1ccccc1)Nc1sc2c(c1C(=O)Nc1cccc(Cl)c1)CCCCC2,i
COCc1nc(C2CCCN(C(=O)c3ccco3)C2)no1 (stereo not given),i
SMILES,Pf Dd2 inh
COc1ccc(CN2CC(Oc3ccccc3C(=O)NC3CC3)C2)cc1OC,i
CCN1C(=O)COC[C@@H]1[C@H](O)c1ccc(NC(=O)c2cccnc2)cc1,i
C[C@@H](NC(=O)c1cccnc1)c1onc(-c2cccnc2)c1C(=O)O,i
CCCS(=O)(=O)NCc1cccnc1Oc1ccc(F)c(F)c1,i
O=C(c1cnccn1)N1CCC(Oc2ccccc2-c2nc(-c3ccccc3)no2)C1 (stereo not given),i
CCc1ccc(C2=CC(c3cccc(OC)c3OC)n3c(nc4ccccc43)N2)cc1 (stereo not given),8.9µM
CC(C)Cc1cc(C(=O)NCC2(c3ccccc3F)CCCC2)on1,i
Nc1c(C(=O)Nc2ccccc2)sc2nc3c(cc12)CN(Cc1ccccc1)CC3,i
Cc1ccncc1NC(=O)CC1=C2CCCCC2N(C)C1=O (stereo not given),i
COCCN1CCC(C(=O)Nc2ccc(Oc3ccccc3F)cc2)CC1,12.6µM
CC1(COCC2CC2)COc2ccc(C(=O)NCc3cccc(F)c3)cc2N1 (stereo not given),i
COc1ccc(/C=C/C(=O)Nc2ccc3nc4c(c(Nc5ccc(OC)c(OC)c5)c3c2)CCCC4)cc1,2.2µM
COc1cc(CNC(C)C)ccc1OCC(O)CN1CCSCC1 (stereo not given),i
Cc1cc(C)c2c(=O)cc(C(=O)Nc3ccc(S(=O)(=O)N(C)Cc4ccccc4)cc3)oc2c1,i
CC1CCN(c2nc3c(S(=O)(=O)c4cccc(Cl)c4)nnn3c3ccsc23)CC1,12.6µM
CC1=C[C@@H](CNS(=O)(=O)c2cccc(C#N)c2)[C@H](C(C)C)C[C@H]1CC(=O)NCc1cccnc1,i
COc1cccc(-c2ccccc2NC(=O)C2CCN(Cc3cc(OC)ccc3O)CC2)c1,2.2µM
CN1c2cc(C(=O)Nc3ccc(F)cc3)ccc2C(=O)N2CCCCCC21 (stereo not given),i
O[C@@H]1CN(CC2CCNCC2)CC[C@H]1c1ccc2ccccc2c1,11.2µM
COc1cc(NC(=O)C2CCN(C(=O)c3ncn4c3COC(c3ccccc3)C4)CC2)cc(OC)c1 (stereo not given),i
O=C(C1CCc2nnc(-c3ccc(Cl)cc3Cl)n21)N1CCN(c2ncccn2)CC1 (stereo not given),i
COCCN1C(=O)c2cccn2CC1CNC(=O)c1[nH]nc2c1COc1ccccc1-2 (stereo not given),i
CC(C)NC(=O)NC[C@H]1COCc2nc3cc(C(F)(F)F)ccc3n21,i
CCc1ccc(NC(=O)c2c(OC)cc(=O)n3c2CCCC3)cc1,i
O=C1CC(c2ccccc2)N(C(=O)C2CC2)CCCN(C(=O)c2cc3ccccc3[nH]2)CCN1 (stereo not given),11.2µM
SMILES,Pf Dd2 inh
COc1cc(CN2CCC(C)(NC(C)=O)CC2)cc(-c2ccccc2)c1,i
CCCS(=O)(=O)N[C@@H]1CN(C)C[C@H]1CN(C)C,i
Cc1ccc2nc(N(Cc3cccnc3)C(=O)c3ccc4c(c3)OCCO4)sc2c1,i
O[C@H]1[C@H](NCc2ccc(-c3ccccc3)cc2)[C@H]2CO[C@H](O2)[C@@H]1Sc1ccccc1,i
O=C(Nc1ccc2c(c1)OCCO2)NC1CCN(C(=O)N2CC3CC(C2)[C@H]2CCCC(=O)N2C3)CC1 (stereo not given in full),i
COc1ccc(-c2[nH]nc3ncc(C(=O)N(C)c4cccnc4)nc23)c(C)c1,i
CC(=O)c1ccc(NC(=O)Cn2c(-c3ccc(Cl)cc3)nc(C)cc2=O)cc1,i
O=C(Nc1ccc(Cl)cc1Cl)c1ccc2cncn2c1,i
Cc1onc(C(=O)N2CCCC(Cc3nncn3Cc3ccccc3)C2)c1Cn1cc(Cl)cn1 (stereo not given),i
CC(C)(C)c1cc(CC2(NCc3ccccc3O)COC2)no1,i
O[C@H]1[C@H](NCc2ccncc2)[C@H]2CO[C@H](O2)[C@@H]1N1CCC(Cc2ccccc2)CC1,i
CN(C)C(=O)c1ccc(OC2CCN(C(=O)c3ccc(F)cc3F)CC2)nc1,i
COc1ccc(S(=O)(=O)N2CCCC(Cc3noc(-c4ccccc4)n3)C2)cc1 (stereo not given),4.47µM
N[C@H](C(=O)N1CCC2(CC1)Nc1ccccc1NC2=O)c1ccccc1,i
CCOc1ccc(CN2CCc3nc(N4CCN(c5ccccc5OC)CC4)ncc3C2)cc1OC,i
Cc1ccc(Cl)cc1N1CCN(C(c2ccc(F)cc2)c2nnc(-c3ccccc3)o2)CC1 (stereo not given),7.94µM
Cc1cc(C)cc(NC(=O)Cn2c(N3CCCCC3)nc(C)c(C)c2=O)c1,i
O=C(Cc1c[nH]c2ncc(-c3ccc(Oc4ccccc4)cc3)cc12)NCc1cccnc1,8.9µM
COCC(=O)N1CCOC[C@H](Oc2cnccn2)C1,i
COc1ccc(C(=O)NCC(=O)N2CCCCCNC(=O)CC2c2ccccc2)cc1 (stereo not given),i
COc1cccc(CC(=O)N2CCCC(CN3CCCC3)CC2)c1 (stereo not given),1µM
